Screening results: PubChem, several laboratories
An excerpt weighted towards active compounds, which were near 6.9% of everything screened.
MPTP block – inhibitors of mitochondrial permeability transition pore | isolated mouse mitochondria, Ca2+ swelling absorbance, 30 min | inhibition, % at 10 µM | actives 1.4% (n = 360,000) | AID 602449;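 active = inhibition of 50% or more, scaled per plate between neutral and stimulator controls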;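 note: 0% = DMSO wells given calcium and 100% = 1 mM EGTA wells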
Mdm2-MdmX inh – human Mdm2/MdmX binding inhibition; O15151+Q00987; SaOS-2 split-luciferase Mdm2/MdmX complementation, luminescence; inhibition, % at 8 µM; actives 3% (n = 330,000);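 active = inhibition of at least 50% at 8 µM in the primary screen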
Target sequence (O15151 whole entry, looked up): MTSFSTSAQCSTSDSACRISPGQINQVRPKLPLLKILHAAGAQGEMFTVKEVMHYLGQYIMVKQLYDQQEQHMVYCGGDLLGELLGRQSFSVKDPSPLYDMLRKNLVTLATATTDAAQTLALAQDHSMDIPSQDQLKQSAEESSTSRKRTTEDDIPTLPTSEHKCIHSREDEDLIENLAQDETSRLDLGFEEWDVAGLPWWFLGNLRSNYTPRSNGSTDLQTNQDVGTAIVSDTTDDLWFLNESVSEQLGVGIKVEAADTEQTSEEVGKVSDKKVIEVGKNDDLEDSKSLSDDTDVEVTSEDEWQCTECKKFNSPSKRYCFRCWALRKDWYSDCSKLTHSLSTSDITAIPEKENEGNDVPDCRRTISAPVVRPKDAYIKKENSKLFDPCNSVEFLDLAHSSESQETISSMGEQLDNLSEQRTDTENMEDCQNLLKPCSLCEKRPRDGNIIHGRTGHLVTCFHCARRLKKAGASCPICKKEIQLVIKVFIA
Target sequence (Q00987 whole entry, looked up): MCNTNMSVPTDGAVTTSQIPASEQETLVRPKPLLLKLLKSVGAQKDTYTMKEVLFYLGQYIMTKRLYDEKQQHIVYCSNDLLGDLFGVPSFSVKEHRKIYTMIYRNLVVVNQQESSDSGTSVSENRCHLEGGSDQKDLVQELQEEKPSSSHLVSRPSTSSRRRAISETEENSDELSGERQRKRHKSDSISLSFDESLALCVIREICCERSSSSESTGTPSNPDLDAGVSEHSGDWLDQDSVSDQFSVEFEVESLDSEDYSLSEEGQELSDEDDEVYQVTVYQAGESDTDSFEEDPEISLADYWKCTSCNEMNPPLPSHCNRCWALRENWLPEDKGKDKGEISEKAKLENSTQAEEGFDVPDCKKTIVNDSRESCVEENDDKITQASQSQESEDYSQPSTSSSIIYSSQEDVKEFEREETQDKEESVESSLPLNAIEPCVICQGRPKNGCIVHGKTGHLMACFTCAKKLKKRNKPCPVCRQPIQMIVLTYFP
CSC inhib – cancer stem cell inhibition; cancer stem cell-like cells viability, luminescence; inhibition, % at 7.5 µM; actives 1.1% (n = 300,000); in the data active = inhibition above about 75%; tested in HMLE shEcad cells
GRIN3A LBD mod – modulates the human NR3A ligand-binding domain; AID 1259313; actives 2.5% (n = 340,000); NR3A LBD differential scanning fluorimetry, Tm shift; 0% = protein alone, 100% = glycine-bound protein; Tm shift relative to glycine control, % at 25 µM;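 active = melting temperature shift of at least 10% of the positive control shift, at one fixed dose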
SKKanGAS inh – blocks kanamycin growth of S. pyogenes SKKanGAS strain; BacTiter-Glo, 6 h; inhibition, % at 7.5 µM; actives 1.3% (n = 300,000); AID 1662;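 active = mean replicate score, as percent of positive control median, at least 50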;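 note: strain carries kanamycin resistance gene driven by streptokinase promoter and grows in 40 µg/ml kanamycin; loss of luminescence reflects streptokinase promoter inhibition or plain growth inhibition; 0% = median of DMSO wells and 100% = positive control at its reference dose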
Beta cell apopt – beta cell apoptosis inhibition; actives 0.8% (n = 300,000); AID 435005; INS-1E cytokine-induced death, ATP luminescence, 48 h; percent of positive-control rescue, neutral wells zero; protection from apoptosis, % (no concentration beside the values);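 active = Every replicate reaches about 75%, or at least half do and their mean reaches it too, limit read from the data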;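 note: 0% = cytokine-treated negative control wells and 100% = positive control rescue; higher means more ATP so stronger rescue from cytokine killing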
Rh123 counter – mitochondrial membrane potential, counter-screen; shares compounds with MPTP block; inhibition, % at 10 µM; isolated mitochondria, Rhodamine 123 fluorescence; actives 78% (n = 5,000); in the data active = inhibition above about 22%;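 note: 0% = DMSO vehicle and 100% = positive control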
MPTP swell DR – MPTP inhibition, dose response swelling confirmation. actives 58% (n = 780). shares compounds with MPTP block. IC50, µM. isolated mitochondria swelling, absorbance; in the data active = IC50 below about 20 µM
MPTP cs DR – MPTP inhibitor counter-screen activity, dose response. shares compounds with MPTP block. isolated mitochondria counterscreen, fluorescence read-out. IC50, µM. actives 49% (n = 780). AID 651564; in the data active = IC50 below about 80 µM
Starred values were filed as active, the others as inactive; i = inactive; ? = inconclusive; / = no result shown.

SMILES	MPTP block	Mdm2-MdmX inh	CSC inhib	GRIN3A LBD mod	SKKanGAS inh	Beta cell apopt	Rh123 counter	others
COc1cc(OC)c(NC(=O)c2cc3ccccc3cc2O)cc1Cl	90*	/	/	26*	/	/	33*
CC(=O)c1ccc(OCC(=O)N2CCCC2c2ccc3c(c2)OCCCO3)cc1 (centres undefined)	-1	13	-3	2	/	-17	/
Cc1cc(C)c(O)c(CN(C)Cc2cc(Cl)cc(Cl)c2O)c1	94*	/	/	-3	/	/	87*
Nc1nc(N2CCN(C/C=C/c3ccccc3)CC2)nc2ccccc12	63*	7	25	-2	/	/	-6	MPTP swell DR=i;MPTP cs DR=59*
Cc1nnc(N)s1	0	-1	-6	-2	-2	-4	/
C(=C\c1ccccc1)/CN1CCN(c2ncnc3c2oc2ccccc23)CC1	95*	-1	-12	0	18	50	94*
COc1ccccc1N1CCN(Cc2ccc(OC)c(OC)c2OC)CC1	2	5	-7	1	0	-2	/
S=C(NCCc1ccc(Cl)cc1)Nc1ccc(Cl)cc1Cl	86*	-9	44	18*	39	-1	86*
COc1ccccc1CCNC(=O)Nc1cccc([N+](=O)[O-])c1	68*	12	9	-1	-13	-1	77*
CCCN(CCC)Cc1c(C(=O)N/N=C/c2cccs2)nnn1-c1nonc1N	0	12	/	-13	5	-3	/
CCOc1cc(/C=C2\SC(N)=NC2=O)ccc1O	0	-10	2	-1	-16	0	/
COc1ccc(Cl)cc1Cn1c(C)c(C(=O)NCc2cccc(Cl)c2)sc1=O	0	/	/	/	/	/	/
CN(O)C(=O)Nc1ccc([N+](=O)[O-])cc1	83*	-2	5	-12	5	8	96*
Cc1ccccc1OCCCCc1c(C)n[nH]c1C	101*	22	5	0	95*	49	98*
COCC1CCCCN1C(=O)c1cc(COc2ccc3ncccc3c2)on1 (centres undefined)	100*	23	3	-3	-11	86*	101*
O=C(/C=C/NNC(=O)c1cccc(Br)c1)c1cccc(Br)c1	51*	49	/	0	9	/	58*
O=C(NCCCN1CCCCCC1)c1cc2c(=O)oc3ccccc3c2s1	-1	27	-21	-4	14	-8	/
O=C(COc1cc(F)ccc1[N+](=O)[O-])Nc1cc(S(=O)(=O)N2CCCC2)ccc1Cl	-1	4	/	0	/	/	/
Cc1c(CC(=O)O)c(=O)oc2cc3occ(-c4ccccc4)c3cc12	0	12	-3	-3	-2	-1	/
O=C(Cn1nnc(-c2cc(C(F)(F)F)cc(C(F)(F)F)c2)n1)NNC(=S)Nc1ccc(Cl)cc1	84*	0	-7	36*	78*	3	61*
COc1cccc(Oc2ccc(N)cn2)c1	0	17	0	-1	0	-3	/
Clc1ccc(-c2nc3ccccc3nc2-c2ccccc2)cc1	55*	-23	31	6	-6	2	-6	MPTP swell DR=19*;MPTP cs DR=>80
CC(C)CN(CC(C)C)C(=O)Nc1cccc([N+](=O)[O-])c1	0	17	/	2	-2	-5	/
COc1cc(NC(=O)COc2cc(O)c3c(c2)OC(C)(C)CC3=O)cc(OC)c1OC	99*	30	12	0	7	110*	98*
O=C(CNc1cccc(S(=O)(=O)N2CCCCC2)c1)Nc1ccc(C(F)(F)F)cc1	81*	/	/	/	/	/	76*
SMILES	MPTP block	Mdm2-MdmX inh	CSC inhib	GRIN3A LBD mod	SKKanGAS inh	Beta cell apopt	Rh123 counter	others
O=C(CCCSc1nc(-c2ccco2)cc(C(F)(F)F)n1)Nc1ccc2c(c1)OCO2	1	24	36	4	29	3	/
COc1ccc(CN(C)CC(O)COC(c2ccc(OC)cc2)c2ccc(OC)cc2)cc1 (centres undefined)	1	33	/	2	3	10	/
Cc1nn(C(=O)c2ccco2)c(C)c1Sc1ccc(Cl)cc1	5	5	/	1	-4	/	/
O=C(N/N=C/c1cc(Cl)cc([N+](=O)[O-])c1O)c1ccccc1NS(=O)(=O)c1cccs1	84*	19	12	6	?	1	26*
Cc1cc(Cl)c(S(=O)(=O)N2CCSCC2)cc1OCC(=O)NC1CCCCC1	86*	23	-22	1	-2	32	85*
CN(CCc1ccccc1)C(c1cc2ccccc2o1)c1nnnn1C(C)(C)C (centres undefined)	1	/	/	/	/	/	/
CNc1ncnc2c1ncn2[C@H]1CN(Cc2ccc(Cl)cc2)C[C@@H](CO)O1	-2	/	/	/	/	/	/
CC12CCC(O)CC1=CCC1C2CCC2(C)C(c3ccn[nH]3)CCC12 (centres undefined)	57*	/	/	-2	/	/	88*
Nc1cc(S(=O)(=O)Nc2ccc(Cl)cc2)ccc1N1CCOCC1	91*	7	2	1	4	70	55*
C[C@H]1CN([C@@H](C)CO)C(=O)Cc2cc(NC(=O)Nc3ccccc3)ccc2O[C@H]1CN(C)Cc1ccccc1	1	/	/	-22	/	/	/
O=C(COC(=O)CNC(=O)c1ccccc1)NC(=O)NC1CCCCC1	0	-31	/	1	/	-3	/
c1ccc(Nc2ccccn2)cc1	1	13	-5	-27	1	-5	/
CN(C)Cc1c(C(=O)N/N=C/c2cccc(OCc3c(F)cccc3Cl)c2)nnn1-c1nonc1N	61*	32	22	24*	12	-1	-3	MPTP swell DR=6.3*;MPTP cs DR=<2.5*
Cc1cc(C)nc(NC2=NCCN2C(=S)Nc2ccc(C)c(C)c2)n1	1	20	-1	-2	7	0	/
O=C(Nc1nc2ccc(S(=O)(=O)N3CCCCC3)cc2s1)C1CCCO1 (centres undefined)	-1	4	9	2	-2	0	/
O=C(NCCc1cnc[nH]1)c1ccc(-c2ccccc2)cc1	0	-17	2	-2	-1	-8	/
Cc1csc2c(N3CCN(C(=O)c4ccc(C(C)(C)C)cc4)CC3)ncnc12	96*	3	4	-1	10	116*	83*
O=C(NNc1cc(C(F)(F)F)nc2ccccc12)Nc1cccc(Cl)c1	67*	25	0	9	4	9	70*
COc1cccc(NC(=O)COC(=O)C2CC(=O)N(c3ccc(C)cc3)C2)c1 (centres undefined)	2	-30	/	-1	/	/	/
